Source: PubChem BioAssay (NCI)
Compounds without any hit were thinned out: in the full panel of roughly 79,000, 15% have a hit. A number with no mark means an inactive call. The source made the active and inactive calls. Cut-off read from the data, not from the text of the source: active = growth inhibition above about 70%; inactive = the rest.

Legend:
[1] = NCI Yeast Anticancer Drug Screen. Data for the rad50 strain (AID 155);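 note: 0% = growth of vehicle-only cultures of the same strain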; conditions: S. cerevisiae rad50 strain growth inhibition; at 50.0 µM; stronger effect = higher value
Procedure, shortened: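 Growth of the mutant yeast was measured after compound exposure and referenced to vehicle-treated cultures.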

[2] = NCI Yeast Anticancer Drug Screen. Data for the mec2-1 strain (AID 157); conditions: S. cerevisiae mec2-1 strain, at 50.0 µM, stronger effect = higher value
Procedure, shortened: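 Each compound was tested on mec2-1 yeast, a strain altered in DNA damage repair or cell cycle control. Growth inhibition is reported relative to vehicle.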

[3] = NCI Yeast Anticancer Drug Screen. Data for the sgs1 mgt1 strain (AID 161);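 note: 0% = growth of cultures given vehicle only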; conditions: S. cerevisiae sgs1 mgt1 strain, at 50.0 µM, stronger effect = higher value
Procedure, shortened: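 Genetically altered yeast, compound exposure, growth inhibition relative to vehicle.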

[4] = NCI Yeast Anticancer Drug Screen. Data for the cln2 rad14 strain (AID 165);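 note: 0% = growth equal to vehicle treated cultures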; conditions: S. cerevisiae cln2 rad14 strain, at 50.0 µM, stronger effect = higher value
Procedure, shortened: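 Test compounds were added to cln2 rad14 yeast cultures; inhibition of growth was then determined by comparison with vehicle treatment.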

[5] = NCI Yeast Anticancer Drug Screen. Data for the bub3 strain (AID 167); conditions: S. cerevisiae bub3 mutant strain, at 50.0 µM, stronger effect = higher value
Procedure, shortened: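 Whole-cell yeast assay. The mutant strain was incubated with compounds, and growth inhibition was determined by comparison with vehicle-treated cells.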

[6] = NCI Yeast Anticancer Drug Screen. Data for the mlh1 rad18 strain (AID 175); conditions: S. cerevisiae mlh1 rad18 strain growth inhibition; at 50.0 µM; stronger effect = higher value
Procedure, shortened: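 Inhibition values reflect reduced growth of mutant yeast versus vehicle-treated controls following compound exposure; the mutations affect DNA damage repair.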

Row | Structure (SMILES) | growth inhibition [1] | growth inhibition [2] | growth inhibition [3] | growth inhibition [4] | growth inhibition [5] | growth inhibition [6]
1 | O=[N+]([O-])c1ccc(N/N=C(\Cc2ccccc2)c2ccccc2)c([N+](=O)[O-])c1 | 6.8% | 2.25% | 6.2% | -20.3% | -5.75% | 2.3%
2 | Cc1ccc(S(=O)(=O)Oc2ccccc2OS(=O)(=O)c2ccc(C)cc2)cc1 | 3.4% | 2.35% | -13.9% | -4.1% | -5% | 0.75%
3 | N=C(N)SCCSC(=N)N | -13.5% | -8.4% | -30.6% | 9.7% | -16.4% | 12.9%
4 | CC(C)(C)C1=NC(S)NC(CCC(=O)Nc2ccccc2[N+](=O)[O-])=C1 (configuration not stated) | 0.4% | -8.85% | -0.4% | 14.2% | 8.05% | -7.4%
5 | CC(=O)Nc1ccc(S(=O)(=O)N/N=C/c2ccc3c(c2)OCO3)cc1 | 4.85% | -20.2% | 2.55% | 2.15% | -33.7% | -20.5%
6 | COc1ccccc1NC(=O)/C(=C/C1CC(=O)NC1=S)C(C)=O (configuration not stated) | -18.6% | -9.4% | -18.6% | 15.5% | 12% | -7.4%
7 | CCCCOc1ccc(C(=O)C(C(c2ccccc2)N2CCOCC2)N2CCOCC2)cc1 (configuration not stated) | -7.8% | -4.85% | -9.4% | -6.8% | -12.2% | 9.2%
8 | C=CCSc1nc2ccc(N3C(=O)C4C5C=CC(C5)C4C3=O)cc2s1 (configuration not stated) | -15.2% | -2.75% | -6.35% | -17.6% | -8.3% | -27.9%
9 | CC(C)(C)CC(C)(C)NCc1ccc(Cl)cc1 | 78.6% (active) | 45% | 61.3% | 40.2% | 65.6% | 60.6%
10 | O=S(=O)(OCC(F)(F)F)c1ccccc1 | 16.4% | 8.25% | 14.7% | -2.8% | -8.8% | -10.4%
11 | CNC(=O)CCCCC(=O)NC | -5.65% | -7.9% | -2.7% | 6.15% | -10.8% | -19.2%
12 | CCOC(=O)/C(C#N)=C(O)\C(=C\c1ccc(Cl)cc1)NC(=O)c1ccc(NC(C)=O)cc1 | 8.9% | -0.3% | -17.4% | 9.2% | -8.1% | 5.65%
13 | CCCCCCCCCCCCCCCCCC(=O)NCC[N+](C)(C)C | 99% (active) | 99.5% (active) | 99.4% (active) | 98.8% (active) | 98.8% (active) | 99.2% (active)
14 | O=C(NCCCC1NC(=O)/C(=C(O)/C=C/C=C/c2ccccc2)C1=O)OCc1ccccc1 (configuration not stated) | 38.4% | -1.65% | 17.1% | -2.75% | 0.25% | 21.8%
15 | Cc1cccc(Cl)c1NC(=O)Nc1ccc(C#N)cc1 | 15.4% | -10.6% | 17.9% | 5.35% | -3.45% | -1%
16 | Cn1ccnc1CC(C)(O)c1ccccc1 (configuration not stated) | -13.2% | -17.4% | -44.9% | 3.9% | -23.4% | 6.8%
17 | CNC(=O)SCC(N)C(=O)O (configuration not stated) | 1.25% | -4.85% | -8.3% | -16.4% | -0.9% | 2%
18 | N#CC/C(C#N)=C/OC(=O)c1ccc(Cl)cc1 | 12.2% | -4.5% | -13.3% | -33.5% | -17.9% | -7.15%
19 | Cc1ccc(OC/C=N\N=C(N)N)cc1C | -7.9% | 16.4% | 41.3% | -6% | 8.3% | 17.1%
20 | S=C(Nc1ccccc1)Nc1ccccn1 | 10.1% | -29.6% | 4.05% | -30.8% | -4.35% | 4.25%
21 | Cc1cc(Br)ncc1[N+](=O)[O-] | -12.8% | 3.3% | -1.25% | -6% | -3.7% | -7.6%

Row | Structure (SMILES) | growth inhibition [1] | growth inhibition [2] | growth inhibition [3] | growth inhibition [4] | growth inhibition [5] | growth inhibition [6]
22 | CCOC(=O)CC1C(O)C(=O)N(C)C1c1ccccc1 (configuration not stated) | 21% | -8.05% | 1.75% | 42.3% | 9% | -50.4%
23 | O=C(/C=C/c1ccc2c(c1)OCO2)C1CC1 | 6.45% | 11.1% | 28.2% | 8.25% | 27.7% | 16.9%
24 | O=C1OC(c2ccccc2)=N/C1=C\c1cc2c(cc1Cl)OCO2 | 4.05% | 11.7% | 16.1% | -25.3% | -5.7% | 20.1%
25 | CC(C)(Br)C(=O)N1CCN(C(c2ccccc2)c2ccccc2)CC1 | 3.15% | 8.2% | 2.3% | -0.15% | -0.3% | 14.7%
26 | C=CCSc1nc2c(=O)n(C)c(=O)n(C)c2n1C | -11.3% | -3.55% | -6.85% | -27.3% | -6.8% | 7.15%
27 | CC(=O)/C(=N/O)C(C)C | 4.6% | -3.5% | 6.35% | -0.35% | -0.45% | 2.8%
28 | Clc1ccc2ccc3ccc(Cl)nc3c2n1 | 18.5% | 20.4% | 26.4% | -18.5% | 8.5% | 9.95%
29 | Cc1ccc(-n2[nH]nc(C#N)c2=O)cc1 | -6.75% | -20.6% | -23.9% | -1.25% | -27.1% | 5.65%
30 | O=c1c2ccccc2nc(-c2ccccc2)n1-c1cc(C(F)(F)F)cc(C(F)(F)F)c1 | -20.5% | -23% | 7.85% | 10.8% | 4% | 5.95%
31 | O=c1c(Cc2ccccc2)coc2ccccc12 | 30.6% | 14.6% | 21.4% | -14.2% | 27.5% | -1.5%
32 | Clc1ccc(-c2c3nc(c(-c4ccc(Cl)cc4)c4ccc([nH]4)c(-c4ccc(Cl)cc4)c4nc(c(-c5ccc(Cl)cc5)c5ccc2[nH]5)C=C4)C=C3)cc1 | -30.6% | -17.9% | -12.4% | 15.8% | -14.3% | -18.9%
33 | Clc1ccccc1C=Nc1ccccc1 | 31.2% | 11.9% | 30.7% | 20.6% | 24.7% | 34%
34 | CCOC(=O)c1c(C)n2c3c(cccc13)CCC2 | 23.4% | 16.9% | 3.05% | 61.6% | 8.6% | 12.8%
35 | CCCCCCCCCCCCCCCC[N+]1(C)CCC[N+](C)(CCCCCCCCCCCCCCCC)CC1 (configuration not stated) | -5.25% | -21% | -2.65% | -22.6% | -8.4% | -0.1%
36 | CCOC(=O)Nc1nc2c(s1)c([N+](=O)[O-])cn2C | 11.6% | 7% | 17.1% | 2.45% | 4.6% | 20.6%
37 | COc1ccc(/C=C\c2cc(OC)c(OC)c(OC)c2)cc1OCC(=O)O | -5.95% | -1.75% | 13% | 8.65% | -10.4% | -52.5%
38 | CC1(CC2(c3ccccc3)NC(=O)NC2=O)NC(=O)NC1=O (configuration not stated) | -0.55% | -19.6% | 0.9% | 10.6% | 11.8% | 5.65%
39 | N#Cc1[nH]nc2nc[nH]c(=O)c12 | -16.3% | -14.8% | -10.8% | -9.95% | 3.9% | 4.85%
40 | Cc1ccc(CN2CCCCC2)o1 | 16.6% | 3.2% | 0.2% | 1.1% | 2.05% | 7.5%
41 | Cn1ncc(C(=O)O)c1[N+](=O)[O-] | 6.85% | -14.5% | 8.35% | -37.6% | -6.2% | 5.25%
42 | NCCCC(NC(=O)CCCCCCCCN=C(N)N)C(O)CCCCCCCCN=C(N)N (configuration not stated) | 20.9% | 14.8% | 4.55% | -6.8% | 22.3% | 0.75%
